About 83,000 compounds went through this panel and 20% of them were active in at least one assay; those are over-represented in the sample as a whole.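 Cells were grown in 96-well plates and exposed to the test compound at a single concentration for 48 hours; results are reported as percent growth, with values below 10 considered active.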 Unmarked numbers belong to inactive results. Activity calls are given as the source filed them.
Legend:
Assay in all cases: NCI-60 one-dose screen, 48 h (100 = growth as untreated, 0 = no growth, -100 = all killed)
[1] = tested on: SR leukemia; conditions: 10 µM
[2] = tested on: RPMI-8226 leukemia; conditions: 10 µM
[3] = tested on: OVCAR-8 ovarian; conditions: 10 µM
[4] = tested on: OVCAR-5 ovarian; conditions: 10 µM
[5] = tested on: OVCAR-4 ovarian; conditions: 10 µM
[6] = tested on: SK-OV-3 ovarian; conditions: 10 µM
[7] = tested on: IGROV1 ovarian; conditions: 10 µM
[8] = tested on: OVCAR-3 ovarian; conditions: 10 µM
[9] = tested on: HS 578T breast; conditions: 10 µM
[10] = tested on: NCI/ADR-RES ovarian; conditions: 10 µM
[11] = tested on: T-47D breast; conditions: 10 µM
[12] = tested on: BT-549 breast; conditions: 10 µM
[13] = tested on: MDA-MB-435 melanoma; conditions: 10 µM
[14] = tested on: SW-620 colon; conditions: 10 µM
[15] = tested on: MCF7 breast
[16] = tested on: HCT-116 colon; conditions: 10 µM
[17] = tested on: HCC-2998 colon; conditions: 10 µM
[18] = tested on: KM12 colon; conditions: 10 µM

| Compound | growth [1] [%] | growth [2] [%] | growth [3] [%] | growth [4] [%] | growth [5] [%] | growth [6] [%] | growth [7] [%] | growth [8] [%] | growth [9] [%] | growth [10] [%] | growth [11] [%] | growth [12] [%] | growth [13] [%] | growth [14] [%] | growth ([15]; 10 µM unless noted) [%] | growth [16] [%] | growth [17] [%] | growth [18] [%] | growth ([15]; 10 µM) [%] | growth ([15]; 100 µM) |
| --- | --- | --- | --- | --- | --- | --- | --- | --- | --- | --- | --- | --- | --- | --- | --- | --- | --- | --- | --- | --- |
| COCCCC/C(=N\OCCN)c1ccc(C(F)(F)F)cc1 | 85.8 | 100 | 102 | 92.5 | 110 | 105 | 105 | 105 | 97.6 | 102 | 86.4 | 107 | 99.4 | 97.1 | 108 | 101 | 116 | 107 | – | – |
| C=C1CC/C=C(\C)C(=O)C[C@@H]2[C@@H]1CC2(C)C | 95.7 | 68.3 | 98.1 | 108 | 110 | 101 | 11.4 | 96.7 | 122 | 115 | 94.6 | 105 | 115 | 119 | – | 99.9 | 98.1 | 109 | 101 | -72% (active) |
| N#Cc1c(N)sc(=S)c2c1CCCC2 | 93.6 | 95.1 | 103 | 108 | 102 | 103 | 116 | 113 | 104 | 104 | 95.7 | 98.5 | 109 | 112 | 93.3 | 104 | 106 | 110 | – | – |
| Cc1ccc(N)cc1[N+](=O)[O-] | 115 | 116 | 103 | 116 | 83.3 | 112 | 110 | 115 | 113 | 102 | 107 | 97.9 | 119 | 100 | 76.4 | 101 | 92.5 | 105 | – | – |
| Cc1cccc(CO)c1 | 109 | 114 | 101 | 107 | 103 | 107 | 115 | 98.9 | 101 | 106 | 98.8 | 106 | 108 | 103 | 96.6 | 104 | 112 | 97 | – | – |
| C/C(=C\c1ccc([N+](=O)[O-])cc1)C(=O)O | 96.3 | 95.8 | 99.2 | 104 | 99.2 | 104 | 110 | 110 | 101 | 109 | 98.8 | 94.2 | 102 | 102 | 95.7 | 97.3 | 101 | 103 | – | – |
| CC(=O)NCc1cc(C)c(C)cc1C | 97.6 | 88.1 | 104 | 95.5 | 106 | 97.6 | 104 | 101 | 108 | 105 | 89 | 100 | 114 | 107 | 97.4 | 101 | 115 | 95.7 | – | – |
| O=c1cc(-c2ccccc2)nc2cc(-c3ccco3)[nH]n12 | 13.1 | 71.6 | 101 | 116 | 91.5 | 90.3 | 70.5 | 93.7 | 89.2 | 98.9 | 65.4 | 98.3 | 41.8 | 81.7 | 28 | 90.3 | 91.7 | 69.5 | – | – |
| CC1(C(=O)O)NC(C(=O)O)Cc2c1[nH]c1ccccc21 (stereo not drawn) | 92.8 | 95.4 | 104 | 101 | 105 | 92.7 | 107 | 112 | 109 | 104 | 95.7 | 119 | 94.6 | 97.8 | 98 | 92.6 | 104 | 103 | – | – |
